This is a sample that favours compounds with a hit; in the whole collection about 21% have one here.
Shiga inhibitor: blocks Shiga toxin action in Vero cells; Vero cells, Shiga toxin protein synthesis inhibition reporter; inhibition, % at 38.7 µM; hit rate 9.2% among 290,000; AID 2315; in the data active = inhibition mostly above about 28%, no sharp cut-off; inactive = mostly below about 43%; also: 0% is about no effect
CHX counter: affects cycloheximide protein synthesis inhibition readout, counter-screen; cell reporter, cycloheximide protein synthesis inhibition counterscreen; max response, %; hit rate 12% among 300,000; AID 2314; in the data active = max response mostly above about 13%, no sharp cut-off; inactive = mostly below about 14%; also: read at 38.3 µM for the half of the compounds with a filed dose; 0% is about no effect
Pf growth 96h: inhibits malaria parasite growth, 96 h; P. falciparum luciferase reporter growth, 96 h; Potency, µM (doses to about 28.7 µM), for the others: at the highest dose activity change, negative = inhibition, usual class: inhibitors; hit rate 6.9% among 320,000; also: potency is read from the fitted curve at half-maximal effect; % is scaled to controls: 0 for no effect and ±100 for the full control effect
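Readout is luminescence from an integrated firefly luciferase in P. falciparum. Red cells, 2% hematocrit and 0.05% parasitemia final, were cultured with compound through two parasite generations (96 hours) at 37 C, 5% CO2.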
NS1 inh: influenza NS1 inhibition; Potency, µM (highest dose often 46.1 µM), without a hit: at the top dose activity, positive = more growth; hit rate 0.4% among 270,000; calls by dose curve; also: potency is read from the fitted curve at half-maximal effect; actives are rising curves; nearly all actives have a fitted effect of over 50% in size
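Read-out: OD600 growth recovery of NS1-expressing budding yeast. Cells grown overnight at 30C in -URA glucose medium, washed, resuspended and diluted 1:100 in 2% galactose assay medium, pH 6.0. Same strain lacking NS1 served as positive control.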
Pf growth 48h: inhibits P. falciparum growth in the first generation, 48 h. P. falciparum luciferase growth in erythrocytes, 48 h. hit rate 5.9% among 310,000. AID 504832. Potency, µM (series often up to 28.7 µM), inactives show at the highest dose activity change, negative = inhibition, hits mostly inhibitors; also: potency is read from the fitted curve at half-maximal effect; % is scaled to controls: 0 for no effect and ±100 for the full control effect
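Luciferase-expressing parasites in RBCs, 2% Hct / 0.1% parasitemia final; RPMI 1640 + 0.5% Albumax; 37 C, 5% CO2, one generation; luminescence read-out, lower signal = inhibition.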
Starred values were filed as active, the others as inactive; i = inactive; ? = inconclusive; nt = no result given; [ ] = remark or other dose. Unless noted, calls follow the shape of the dose curve; as a rule, active = well fitted inhibition curve with a large enough effect; inconclusive = small, poorly fitted or top-dose-only effect, or another doubt; inactive = no such curve, though single readings can be large or run the other way.

SMILES | Shiga inhibitor | CHX counter | Pf growth 96h | NS1 inh | Pf growth 48h
COc1ccc(/C=N/NC(=O)CSCC(=O)Nc2ccccc2)cc1OC | -22.2 | -0.7 | 97.7% | 22.3% | 0.4%
N#Cc1ccsc1NC(=O)CSc1nnc(-c2ccccc2)o1 | 87.1* | 31.0* | nt | 6.9% | 10.4%
Cc1cccc(-n2c(SCc3ccc(C#N)cc3)nnc2-c2c[nH]c3ccccc23)c1 | -7.4 | -1.9 | ? | 13.6% | ?
COc1ccc(N2CCN(C(=O)CSc3nnc(-c4ccc5[nH]c(C)c(C)c5c4)o3)CC2)cc1 | -8.0 | -1.6 | 3.29µM* | -19.2% | ?
Fc1ccc(F)c(C2=NNC(=NCC3CCCO3)SC2)c1 (centres undefined) | 131.2* | 33.0* | -21.2% | 2.8% | ?
CCOC(=O)c1ccc(-c2c(C(=O)OCC)oc3cc(O)c(CC)cc3c2=O)o1 | -9.5 | 7.3 | ? | ? | 10.4µM*
COc1cc2c(cc1OC)C1O[C@](CCCCN3C(=O)c4ccccc4C3=O)(C2)OC2=C1C(=O)c1ccccc1C2=O | i | -1.5 | 0.338µM* | 24.3% | ?
COc1ccc(C(=O)NCC(=O)OCC(=O)N2CC(C)CC(C)C2)cc1 (centres undefined) | -9.1 | -4.0 | 12.6% | 0.2% | nt
Cc1cc(C)n(C(=O)c2c([N+](=O)[O-])cnn2C)n1 | -7.2 | -1.7 | 41.2% | 1.8% | 17.0%
Cc1ccc(-n2cc(C(=O)c3ccc4ccccc4c3O)cn2)cc1 | 2.3 | -2.6 | 45.9% | 15.0% | 10.3%
COC(=O)CCCC1=CC2=C(c3ccccc3)C(=O)C(C)(OC(=O)C3CCCC3)C(=O)C2=CN1C1CCCC1 (centres undefined) | 2.0 | -2.6 | ? | 2.7% | ?
O=C(CCC(=O)NNC(=O)Nc1cccc(Cl)c1)NCc1ccccc1 | -1.7 | 2.0 | 0.0% | nt | -9.4%
CC(C)(C)NC(=O)Cn1cc(C(=O)c2ccccc2F)c2ccccc21 | -5.7 | -1.6 | nt | 6.2% | -1.4%
O=C(CSc1nnc(Cn2c(=O)sc3ccccc32)n1CCc1ccccc1)N1CCOCC1 | 12.6 | 7.8 | ? | -3.0% | 9.28µM*
Cc1cc(OCC(=O)NC(C)(C)C)ccc1Cl | 21.8* | 50.7* | -6.6% | 3.7% | 44.7%
O=C(O)CCCCCCCCCCCNC(=O)NC12CC3CC(CC(C3)C1)C2 | nt | nt | 2.08µM* | nt | 30.1%
CCN(CC)S(=O)(=O)c1ccc2[nH]cc(C(=O)NCCc3ccc(OC)c(OC)c3)c(=O)c2c1 | -9.4 | -1.3 | 8.28µM* | -0.9% | ?
c1ccc(-c2cc3ccccc3[nH]2)cc1 | 37.4* | 32.6* | 198.9% | -21.2% | 92.8%
NS(=O)(=O)c1ccc(C(=O)Nc2ccc(-c3nc4cccnc4s3)cc2)cc1 | 69.7* | 48.2* | 15.9% | 3.8% | 40.9%
CCCCCCNc1nc(-c2ccc(OC)cc2)c(CCC(=O)O)s1 | -14.3 | -3.4 | 6.8% | 5.5% | 2.8%
O=C(CN1CCN(Cc2ccccc2)CC1)N1CCCCCC1 | -8.1 | -2.1 | -21.6% | nt | -14.0%
COc1cc(OC)cc(C(=O)N[C@H](C(=O)OCc2cc(=O)oc3cc(C)ccc23)C(C)C)c1 | 12.1 | -1.6 | 56.9% | -0.2% | 16.8%
COc1ccccc1C(=O)Nc1ccc(C2=NNC(=O)CC2C)cc1 (centres undefined) | 17.5 | 11.7 | 36.4% | 6.8% | 32.1%
O=C(c1cc(-c2ccccc2Cl)on1)N1CCCC1 | 32.9 | 14.2* | 323.9% | -2.9% | 0.0%
Cc1cc(C(=O)N2CCCC(N3CCN(Cc4ccc5c(c4)OCO5)CC3)C2)n[nH]1 (centres undefined) | 1.4 | 1.3 | -28.6% | -1.9% | 11.8%
SMILES | Shiga inhibitor | CHX counter | Pf growth 96h | NS1 inh | Pf growth 48h
O=S(=O)(/C=C/c1ccccc1)c1ccccc1 | -9.9 | -1.7 | nt | -8.2% | 8.9%
CCOc1ccc(N/C(N)=N/c2nc(CSc3nnnn3-c3ccccc3)cc(=O)[nH]2)cc1 | 16.8 | 0.8 | -0.2% | 1.3% | -0.4%
CC(/C=N/NC(=O)c1ccc(Cn2cc([N+](=O)[O-])cn2)o1)=C\c1ccccc1 | 71.5* | 26.0* | ? | 13.6% | -11.1%
Cc1cc(NC(=O)c2ccc3c(c2)OCCO3)no1 | 2.4 | 15.2 | -7.2% | -0.2% | ?
CN1CCN(c2ccc(NC(=O)c3ccc4c(c3)OCCO4)cc2)CC1 | 81.0* | 36.1* | -3.0% | 4.6% | 99.8%
O=C(NCc1ccccc1)c1ccc(Cl)nc1 | 70.4* | 39.7* | -17.5% | 0.0% | -61.0%
COC(=O)c1c(C)[nH]c(C(=O)COC(=O)c2c(C)noc2C)c1C | nt | nt | 14.3% | nt | 11.1%
Cc1nc2nc(SCc3ccccc3)nn2c(C)c1C | nt | nt | 41.7% | nt | 10.6%

Screens from PubChem BioAssay.
